This is an account of results in PubChem BioAssay (NCATS).

SMILES strings stand for the structures. Values joined by “and” are separate entries in the source; they are usually repeats but may differ in a detail not shown here. Equal values may be shown once. Records with an inconclusive call do not appear. Active and inactive are the calls of the source. Unless noted, calls follow the shape of the full dose curve.

In test [1] the target is Peroxisome proliferator-activated receptor gamma (Homo sapiens) (UniProt P37231). The experiment in a line: qHTS assay for small molecule agonists of peroxisome proliferator-activated receptor gamma signaling (AID 588536; active = well fitted curve in the direction sought with a large enough effect in the signal ratio, with a control signal flat, not every such curve was filed as active; the % refers to the signal ratio;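 also: 0% = DMSO basal wells and 100% = rosiglitazone at 2 µM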). An outline of the steps: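 GeneBLAzer PPAR-gamma-UAS-bla HEK293 cells in 1% charcoal/dextran-treated FBS medium were treated 16 h at 37 C with compounds. Beta-lactamase activity was read by CCF4 ratio (460/530 nm). Response was normalized to 2 uM rosiglitazone (100%) and DMSO, then Hill-fitted for EC50 and efficacy.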
Chain of Peroxisome proliferator-activated receptor gamma (Homo sapiens) (P37231 whole entry, looked up): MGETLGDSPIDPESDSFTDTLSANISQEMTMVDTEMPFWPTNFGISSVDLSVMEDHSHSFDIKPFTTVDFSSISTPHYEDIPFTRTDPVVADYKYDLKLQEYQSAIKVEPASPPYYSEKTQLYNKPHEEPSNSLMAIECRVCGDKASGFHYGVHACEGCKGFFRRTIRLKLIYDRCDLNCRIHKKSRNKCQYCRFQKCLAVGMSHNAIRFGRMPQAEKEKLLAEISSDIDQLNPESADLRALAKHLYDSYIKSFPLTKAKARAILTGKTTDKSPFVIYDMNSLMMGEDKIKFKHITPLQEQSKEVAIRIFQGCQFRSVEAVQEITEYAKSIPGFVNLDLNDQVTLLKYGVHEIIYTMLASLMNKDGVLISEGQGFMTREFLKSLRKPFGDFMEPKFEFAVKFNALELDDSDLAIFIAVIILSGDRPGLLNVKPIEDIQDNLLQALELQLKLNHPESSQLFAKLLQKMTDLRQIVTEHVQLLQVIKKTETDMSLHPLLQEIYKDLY

Test [2] has as its target Vitamin D3 receptor (Homo sapiens) (UniProt P11473). The experiment in a line: qHTS assay for small molecule antagonists of vitamin D receptor signaling (AID 588541).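 Also: receptor activated by calcitriol during compound treatment; series mostly up to about 77 µM; % is scaled to controls: 0 for no effect and ±100 for the full control effect.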 The gist of the method:
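Antagonist-mode beta-lactamase reporter assay: HEK293T VDR-UAS-bla cells were exposed to titrated compound alongside 1-alpha,25-dihydroxyvitamin D3 at 3 nM final for 16 h. Values were normalized to the 50 nM agonist control and DMSO basal, with IC50 and efficacy from Hill equation fits.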
A general note: Quantitative high-throughput screening tests each substance at several concentrations.

Test [3] shares this target. The experiment in a line: qHTS assay for small molecule agonists of vitamin D receptor signaling (AID 588543).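 Also: 0% = DMSO basal and 100% = reference agonist control.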 An outline of the steps: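 β-lactamase reporter, VDR-UAS-bla HEK293T, agonist mode. Cells plated 5 h at 37 °C, compound titration 16 h at 37 °C, CCF4 dye 2 h RT, ratio 460/530 nm. Hill fit → EC50, efficacy vs 50 nM 1α,25-(OH)2D3.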
A short description of test [4]: qHTS assay for small molecule agonists of retinoid X receptor alpha signaling (AID 588544).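 As to activation: 0% = DMSO basal wells and 100% = reference agonist.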 The following applies: HEK293T RXRa-UAS-bla, beta-lactamase reporter, 18 h; 530 nm emission.
Test [5] addresses Retinoic acid receptor RXR-alpha (Homo sapiens) (UniProt P19793). The description is as above.
Test [6] deals with Thyroid hormone receptor beta (Homo sapiens) (UniProt P10828). The experiment in a line: qHTS assay for small molecule agonists of thyroid hormone receptor beta signaling (AID 588545).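 Also: 0% = DMSO only and 100% = 10 nM T3.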 An outline of the steps:
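TR-UAS-bla GripTite HEK 293 cells (2500/well, medium with 2% charcoal/dextran FBS) were treated in agonist mode for 18 h at 37 C, titrated. Beta-lactamase was read by CCF4 ratio after 2 h; normalized to 10 nM T3 (100%) and DMSO, Hill-fitted for EC50 and efficacy.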

The nature of test [7]: qHTS assay for small molecule antagonists of retinoid X receptor alpha signaling (AID 588546; active = well fitted inhibition curve with a large enough effect in the signal ratio, with a control signal flat, not every such curve was filed as active; the % refers to the signal ratio;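 also: cells stimulated with 9-cis-retinoic acid as agonist; % is scaled to controls: 0 for no effect and ±100 for the full control effect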). The settings on record: HEK293T RXRa-UAS-bla, beta-lactamase ratio, antagonist mode; measured here: W530 green channel, cytotoxicity proxy. An outline of the steps:
(§1)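 Beta-lactamase reporter inhibition, read as CCF4 fluorescence ratio (ex 405, em 460/530 nm) after 2 h at RT. HEK293T UAS-bla cells, 2500/well, were stimulated with 9-cis-RA at 500 or 100 nM final alongside test compound for 18 h at 37 C.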

The target of test [8] is Retinoic acid receptor RXR-alpha (Homo sapiens) (UniProt P19793). The test is described as above. The settings on record: HEK293T RXRa-UAS-bla, beta-lactamase ratio, antagonist mode. An outline of the steps:
as §1

The target in test [9] is Thyroid hormone receptor beta (Homo sapiens) (UniProt P10828). Kind of test: qHTS assay for small molecule antagonists of thyroid hormone receptor beta signaling (AID 588547; active = well fitted inhibition curve with a large enough effect in the signal ratio, with a control signal flat, not every such curve was filed as active; the % refers to the signal ratio;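 also: cells stimulated with 0.4 nM T3 agonist during compound exposure; series mostly up to about 77 µM; % is scaled to controls: 0 for no effect and ±100 for the full control effect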). The settings on record: TR-UAS-bla HEK293, beta-lactamase ratio, antagonist mode, 18 h. An outline of the steps: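 Inhibition of T3-driven (0.4nM final) beta-lactamase reporter activity was measured over 0.59 nM to 92 uM compound after 18 h at 37 C. The cells were GripTite HEK293 TR-UAS-bla in charcoal/dextran-stripped serum, with CCF4 ratio read-out and IC50 from Hill fits.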
Chain of Thyroid hormone receptor beta (Homo sapiens) (P10828 whole entry, looked up): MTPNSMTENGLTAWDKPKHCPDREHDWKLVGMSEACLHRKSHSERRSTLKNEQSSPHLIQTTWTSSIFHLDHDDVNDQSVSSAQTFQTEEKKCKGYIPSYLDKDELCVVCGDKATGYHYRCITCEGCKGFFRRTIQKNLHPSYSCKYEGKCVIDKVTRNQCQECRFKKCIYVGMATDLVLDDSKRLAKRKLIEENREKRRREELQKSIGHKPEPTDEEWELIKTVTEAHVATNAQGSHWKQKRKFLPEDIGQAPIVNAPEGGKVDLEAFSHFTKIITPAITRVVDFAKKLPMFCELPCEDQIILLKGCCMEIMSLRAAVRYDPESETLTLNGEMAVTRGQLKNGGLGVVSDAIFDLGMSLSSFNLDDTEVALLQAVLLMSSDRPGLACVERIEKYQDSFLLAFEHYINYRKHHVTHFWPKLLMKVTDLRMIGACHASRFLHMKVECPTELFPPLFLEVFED

In test [10] the target is Voltage-gated inwardly rectifying potassium channel KCNH2 (Homo sapiens) (UniProt Q12809). The experiment in a line: qHTS Assay for Small Molecule Inhibitors of the Human hERG Channel Activity (AID 588834; active = well fitted inhibition curve with a large enough effect;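 also: top concentration of the series differs between compounds; % is scaled to controls: 0 for no effect and ±100 for the full control effect; lower thallium flux fluorescence means stronger hERG block; nearly all actives have a fitted effect of over 50% in size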). An outline of the steps:
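Concentration-response qHTS measuring drop in thallium-sensitive dye signal. U2OS cells carrying BacMam hERG; compound exposure ~10 min, then stimulation buffer and 2 min read at 1 sec intervals.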

Test [11] in a line: qHTS assay for small molecule agonists of the antioxidant response element (ARE) signaling pathway (AID 651741; active = well fitted activation curve with a large enough effect in the signal ratio; the % refers to the signal ratio; also: potency is read from the fitted curve at half-maximal effect; as to activation: % of control where 0% means no effect). The gist of the method:
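Seeding 2,000 ARE-bla HepG2 cells per well preceded a 5 h incubation at 37 C/5% CO2 and a 16 h compound exposure at 37 C. Beta-lactamase reporter activity was then quantified by fluorescence after 2 h with LiveBLAzer B/G FRET substrate.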

Test [12] can be described thus: qHTS assay for small molecule activators of the nuclear factor-kappa B (NF-kB) signaling pathway (AID 651749; active = well fitted activation curve with a large enough effect in the signal ratio; the % refers to the signal ratio; also: series mostly up to about 77 µM; % of control where 0% means no effect). The following applies: NF-kB-bla ME-180 cells, beta-lactamase FRET ratio, 16 h; stronger effect = higher value. The gist of the method:
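Stably transfected ME-180 line; NF-kB response element upstream of beta-lactamase. Treatment: compound or DMSO, 16 hr. Detection: fluorescent FRET substrate.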

The target of test [13] is Peroxisome proliferator-activated receptor gamma (Homo sapiens) (UniProt P37231). The experiment in a line: qHTS assay for small molecule antagonists of peroxisome proliferator-activated receptor gamma signaling (AID 588537; active = well fitted inhibition curve with a large enough effect in the signal ratio, with a control signal flat, not every such curve was filed as active; the % refers to the signal ratio;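 also: reporter cells co-stimulated with 50 nM rosiglitazone agonist during compound treatment; % of control where 0% means no effect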). An outline of the steps: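 Inhibitors of agonist-stimulated UAS-bla reporter activity were sought in HEK293 cells; rosiglitazone (50 nM) defined full signal and DMSO baseline. Curves fitted to Hill model gave IC50 and efficacy.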

Test [14] in a line: qHTS assay for small molecule activators of the p53 signaling pathway (AID 651743; active = well fitted activation curve with a large enough effect in the signal ratio, not every such curve was filed as active; the % refers to the signal ratio; also: series mostly up to about 92 µM; % of control where 0% means no effect). The settings on record: HCT-116 p53RE-bla, beta-lactamase FRET ratio, 16 h; stronger effect = higher value. An outline of the steps:
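Screen for p53 pathway agonists uses stably transfected p53RE-bla HCT-116 cells, 4,000 per well, treated 16 h at 37 C with compounds in DMSO.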

The nature of test [15]: qHTS assay for small molecule antagonists of peroxisome proliferator-activated receptor delta signaling (AID 588535; active = well fitted inhibition curve with a large enough effect in the signal ratio, with a control signal flat, not every such curve was filed as active; the % refers to the signal ratio;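 as to max response: cells co-treated with a PPAR-delta agonist as stimulator during compound exposure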). The following applies: HEK293T PPARd-UAS-bla, beta-lactamase FRET ratio, 18 h; 460 nm channel. The gist of the method:
(§2)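 Cell-based beta-lactamase assay in antagonist mode: 4000 HEK293T PPAR-delta-UAS-bla cells per well, 5 hr preincubation then 18 hr compound incubation at 37 C. IC50 obtained by Hill equation fitting.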

In test [16] the target is Peroxisome proliferator-activated receptor delta (Homo sapiens) (UniProt Q03181). The test is described as above. An outline of the steps: as §2
Chain of Peroxisome proliferator-activated receptor delta (Homo sapiens) (Q03181 whole entry, looked up): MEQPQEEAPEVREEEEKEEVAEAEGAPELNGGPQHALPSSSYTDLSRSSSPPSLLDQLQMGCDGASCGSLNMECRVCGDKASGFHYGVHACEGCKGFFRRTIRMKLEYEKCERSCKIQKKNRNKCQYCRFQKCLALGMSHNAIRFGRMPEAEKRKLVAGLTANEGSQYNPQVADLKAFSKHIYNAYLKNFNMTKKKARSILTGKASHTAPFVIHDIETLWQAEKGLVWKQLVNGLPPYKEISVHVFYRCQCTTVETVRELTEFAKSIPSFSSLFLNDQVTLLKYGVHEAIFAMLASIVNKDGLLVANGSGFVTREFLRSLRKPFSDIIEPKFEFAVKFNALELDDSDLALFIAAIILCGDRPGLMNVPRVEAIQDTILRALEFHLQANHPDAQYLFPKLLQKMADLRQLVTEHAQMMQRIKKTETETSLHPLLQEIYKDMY

Chain of Retinoic acid receptor RXR-alpha (Homo sapiens) (P19793 whole entry, looked up): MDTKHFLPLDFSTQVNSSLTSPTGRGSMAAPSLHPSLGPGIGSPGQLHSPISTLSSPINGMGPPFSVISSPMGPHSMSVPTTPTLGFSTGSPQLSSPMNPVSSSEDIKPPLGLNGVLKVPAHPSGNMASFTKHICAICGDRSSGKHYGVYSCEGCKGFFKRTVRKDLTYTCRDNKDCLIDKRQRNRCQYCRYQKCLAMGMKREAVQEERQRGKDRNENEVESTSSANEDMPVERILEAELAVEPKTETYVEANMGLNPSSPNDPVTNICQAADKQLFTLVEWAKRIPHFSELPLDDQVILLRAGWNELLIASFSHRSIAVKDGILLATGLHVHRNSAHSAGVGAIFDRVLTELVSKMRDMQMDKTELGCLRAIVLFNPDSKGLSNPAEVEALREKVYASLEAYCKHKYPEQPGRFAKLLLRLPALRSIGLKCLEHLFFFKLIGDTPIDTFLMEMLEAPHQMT
Chain of Voltage-gated inwardly rectifying potassium channel KCNH2 (Homo sapiens) (Q12809 whole entry, looked up): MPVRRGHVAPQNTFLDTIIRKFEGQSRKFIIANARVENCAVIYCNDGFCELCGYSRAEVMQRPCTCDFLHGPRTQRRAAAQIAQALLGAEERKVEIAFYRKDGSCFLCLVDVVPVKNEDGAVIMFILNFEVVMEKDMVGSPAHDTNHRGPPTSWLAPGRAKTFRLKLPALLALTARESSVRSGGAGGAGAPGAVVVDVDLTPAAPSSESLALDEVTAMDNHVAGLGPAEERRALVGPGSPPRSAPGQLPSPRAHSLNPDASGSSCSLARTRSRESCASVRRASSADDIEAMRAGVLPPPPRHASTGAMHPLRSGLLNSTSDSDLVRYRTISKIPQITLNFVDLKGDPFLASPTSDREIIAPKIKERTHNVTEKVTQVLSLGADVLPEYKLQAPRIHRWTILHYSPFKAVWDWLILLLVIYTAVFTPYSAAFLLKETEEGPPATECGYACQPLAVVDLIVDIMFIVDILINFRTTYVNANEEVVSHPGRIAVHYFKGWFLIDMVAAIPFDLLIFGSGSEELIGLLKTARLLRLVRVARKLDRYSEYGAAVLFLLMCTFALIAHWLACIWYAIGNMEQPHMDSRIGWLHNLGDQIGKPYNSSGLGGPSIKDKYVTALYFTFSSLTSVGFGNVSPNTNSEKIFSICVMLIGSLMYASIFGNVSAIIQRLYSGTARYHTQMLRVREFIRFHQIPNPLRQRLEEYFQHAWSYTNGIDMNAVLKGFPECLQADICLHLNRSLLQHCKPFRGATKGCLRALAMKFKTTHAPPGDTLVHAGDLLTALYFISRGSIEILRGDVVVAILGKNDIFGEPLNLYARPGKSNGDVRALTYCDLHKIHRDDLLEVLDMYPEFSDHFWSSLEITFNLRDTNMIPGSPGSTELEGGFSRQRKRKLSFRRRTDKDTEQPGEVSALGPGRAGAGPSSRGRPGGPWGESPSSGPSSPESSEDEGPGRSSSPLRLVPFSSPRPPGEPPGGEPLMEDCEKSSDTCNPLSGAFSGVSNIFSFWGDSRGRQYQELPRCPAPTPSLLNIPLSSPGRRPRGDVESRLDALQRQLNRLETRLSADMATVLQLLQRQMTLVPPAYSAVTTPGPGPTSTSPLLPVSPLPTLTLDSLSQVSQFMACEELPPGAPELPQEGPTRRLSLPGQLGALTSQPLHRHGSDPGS
Chain of Vitamin D3 receptor (Homo sapiens) (P11473 whole entry, looked up): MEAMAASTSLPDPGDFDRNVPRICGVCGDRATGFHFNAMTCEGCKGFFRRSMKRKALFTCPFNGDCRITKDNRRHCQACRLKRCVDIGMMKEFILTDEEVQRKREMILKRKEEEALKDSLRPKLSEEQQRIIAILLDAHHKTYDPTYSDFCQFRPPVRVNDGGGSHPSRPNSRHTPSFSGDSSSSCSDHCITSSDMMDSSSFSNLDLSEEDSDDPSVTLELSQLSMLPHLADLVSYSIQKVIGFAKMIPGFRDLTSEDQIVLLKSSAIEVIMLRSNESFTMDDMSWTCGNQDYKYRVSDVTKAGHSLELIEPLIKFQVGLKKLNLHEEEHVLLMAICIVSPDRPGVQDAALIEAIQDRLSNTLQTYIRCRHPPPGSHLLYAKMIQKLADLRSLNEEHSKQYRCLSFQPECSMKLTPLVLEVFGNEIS

Regarding `NC=O`, the result in test [1], in test [2], in test [3], in test [5] and in test [6] was inactive. Besides, the results for the max response in [4], in test [7] and in [8] were 4.7%, -9.34% and -7.48% (inactive), respectively. For the same compound, the activity change % (negative = inhibition) in test [9] is 21.1% (inactive). For the same compound, the Potency result in test [10] and in test [11] was “inactive” each time. Also, the activation in test [12] was -0.435% (inactive).

Regarding `Cc1ccc2nc(-c3ccc(N)cc3)sc2c1S(=O)(=O)O`, the compound was called inactive in [13] and in test [2]. Also, the max response in test [7] was -1.52%; in test [8], 30.6% (inactive). For the same compound, the Potency in test [11] is 42.2 µM (active). Also, in [14], the activation is 18.6% (inactive).

As to `Cc1ccc(C(C)(C)C)cc1`, the max response in [15] was -8.71%; in test [4], -4.76%; in test [7], -11.6%; in [8], 4.12% (inactive). In addition, the compound was called inactive in test [1], in test [2], in test [3], in test [5] and in test [6]. Also, in [9], the activity change % (negative = inhibition) was 14% (inactive). In test [11], the Potency entry was “inactive”. Further, the activation in test [14] is -7.08% (inactive).

Take `CC(=O)OCc1ccco1`: the max response in test [15] is -12.4%; in [4] it was 9.34%; in test [7] it was -0.347%; in [8], 29.2% (inactive). For the same compound, the Potency entry in [16] was “inactive”. In addition, the result in [1], in test [2], in [3] and in test [5] was inactive. Moreover, the activity change % (negative = inhibition) in test [9] was -12.4% (inactive). Also, the activation in test [12] is 0.228% (inactive).

`CCCCN(CCO)CCCC`: the max response in test [15] was 4.41%; in test [4], -2.59%; in test [7], -12.3%; in [8] it was 4.73% (inactive). Moreover, the Potency entry in test [16], in [10] and in test [11] was “inactive” each time. Besides, the compound was called inactive in test [1], in test [2], in test [5] and in [6]. Besides, the activity change % (negative = inhibition) in test [9] was 22.2% (inactive).

With `COc1ccc(N)c(C)c1`, the values for the max response in [15], in test [4] and in test [7] were -12.2%, -12.9% and -2.69%, respectively. Further, the Potency entry in [16], in test [10] and in test [11] was “inactive” throughout. The result in test [2], in test [3], in test [5] and in test [6] was inactive. Further, the activity change % (negative = inhibition) in [9] was -12.3% (inactive). In addition, the activation in test [12] was -0.857% (inactive).

As to `CCCCC(CC)CNCC(CC)CCCC` (configuration not stated), the max response was 11.3% in test [15], 2.31% in [4], 0.349% in test [7] and 10% (inactive) in test [8]. Also, the result in [2], in test [3], in test [5] and in [6] was inactive. Besides, the activity change % (negative = inhibition) in [9] is 4.7% (inactive). Further, the Potency result in test [11] is “inactive”. In addition, the activation in [12] is -0.684% (inactive).

For `C[C@@H]1CC2(OC3C[C@@]4(C)C5=CC[C@H]6C(C)(C)C(O[C@@H]7OC[C@@H](O)[C@H](O)[C@H]7O)CC[C@@]67C[C@@]57CC[C@]4(C)C31)OC(O)C1(C)OC21` (some centres not stated), the result in test [2] and in test [6] was inactive. Also, the Potency result in test [10] is “inactive”. Further, the Potency in test [11] is 75 µM (active). Moreover, the activation is -4.93% (inactive) in test [14] and -1.92% (inactive) in test [12].

For the compound `O=C(O)CN(CC(=O)O)CC(=O)O`, the compound was classed as inactive in [1], in [13] and in test [5]. The max response in test [4] is -7.34% and 8.5%; in [7], -6.97% and -9%; in test [8], -2.38% (inactive) and 4.38% (inactive). The Potency entry in test [10] and in test [11] was “inactive” each time. Besides, the activation in [14] was -2.4% (inactive) and 1.34% (inactive) and -0.523% (inactive).

With `Cc1ccc2c(c1[N+](=O)[O-])C(=O)c1ccccc1C2=O`, the outcome in test [1], in test [2], in test [3], in test [5] and in test [6] was inactive. For the same compound, the max response is -1.88% in test [4], -5.46% in [7] and -0.36% (inactive) in [8]. In addition, the activity change % (negative = inhibition) in [9] is -11.5% (inactive). Also, the Potency entry in test [10] is “inactive”. Further, in [11], the Potency was 11.9 µM (active). Further, the activation in test [14] is 7.91% (inactive); in test [12], -0.166% (inactive).

For `COC(=O)CC#N`, the compound was called inactive in [1], in test [13], in test [2], in test [3] and in [5]. Moreover, the values for the max response in test [4], in [7] and in test [8] were -7.46%, -3.78% and -0.774% (inactive), respectively. Further, the activity change % (negative = inhibition) in test [9] is 2.83% (inactive). The Potency entry in test [10] and in test [11] was “inactive” each time. In addition, the activation in [14] was -2.67% (inactive); in [12] it was -0.54% (inactive).
